# Assay results published in PMC7862700, “An all-to-all approach to the identification of sequence-specific readers for epigenetic DNA modifications on cytosine”.
# Experiments:
# Assay in all cases: DAPPL (digital affinity profiling via proximity ligation, sequencing); 10 mM Tris-HCl pH 7.5, 50 mM NaCl, 1 mM DTT, 4% glycerol, room temperature, 30 min; GST-TFs on glutathione beads, 16-mer random dsDNA library, 0.1% formaldehyde crosslink after washing; high values mean tight binding
# FEV = target: T1, FEV (Homo sapiens, UniProt Q99581 1-238); conditions: protein: recombinant; tags: N-terminal GST; dsDNA, one strand shown
# T1 sequence: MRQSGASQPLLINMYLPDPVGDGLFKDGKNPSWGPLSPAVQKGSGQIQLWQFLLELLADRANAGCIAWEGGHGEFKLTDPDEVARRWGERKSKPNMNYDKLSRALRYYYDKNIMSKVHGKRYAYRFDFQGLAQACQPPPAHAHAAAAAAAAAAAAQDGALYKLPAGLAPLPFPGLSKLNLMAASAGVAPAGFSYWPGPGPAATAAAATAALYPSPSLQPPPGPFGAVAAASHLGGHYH
# Procedure, shortened: (§1)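 Human transcription factors fused to GST were expressed in yeast, captured on glutathione beads, given DNA barcodes and pooled with a GST-only negative control. Pools were incubated with 200 nmole of a 16-mer random double-stranded DNA library in Tris/NaCl/DTT/glycerol buffer at room temperature for 30 min. They were then washed, crosslinked with 0.1% formaldehyde, proximity-ligated (BsaI/T4 ligase, 1 h, 37 °C), PCR-amplified and sequenced on an Illumina NextSeq500. Binding signal is each 6-mer's read frequency for a factor divided by its frequency for the GST control.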
# ETV5 = ETV5 (Homo sapiens, UniProt P41161 1-510); conditions: protein: recombinant; tags: N-terminal GST; dsDNA, one strand shown
# Procedure, shortened: as §1
# HSF1 = HSF1 (Homo sapiens, UniProt Q00613 1-529); conditions: protein: recombinant; tags: N-terminal GST; chain copies: 3; dsDNA, one strand shown
# Procedure, shortened: as §1
# SPIC = target: T2, SPIC (Homo sapiens, UniProt Q8N5J4 1-248); conditions: protein: recombinant; tags: N-terminal GST; dsDNA, one strand shown
# T2 sequence: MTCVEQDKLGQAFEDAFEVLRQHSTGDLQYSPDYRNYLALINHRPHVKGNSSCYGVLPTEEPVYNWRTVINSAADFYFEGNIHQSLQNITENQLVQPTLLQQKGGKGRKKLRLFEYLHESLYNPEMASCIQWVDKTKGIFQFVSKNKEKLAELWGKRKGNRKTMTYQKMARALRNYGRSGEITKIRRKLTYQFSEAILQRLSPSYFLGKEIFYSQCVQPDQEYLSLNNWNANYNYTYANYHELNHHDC
# Procedure, shortened: as §1
# ELF4 = ELF4 (Homo sapiens, UniProt Q99607 1-663); conditions: protein: recombinant; tags: N-terminal GST; dsDNA, one strand shown
# Procedure, shortened: as §1
# ELK4 = target: T3, ELK4 (Homo sapiens, UniProt P28324-2 1-405); conditions: protein: recombinant; tags: N-terminal GST; dsDNA, one strand shown
# T3 sequence: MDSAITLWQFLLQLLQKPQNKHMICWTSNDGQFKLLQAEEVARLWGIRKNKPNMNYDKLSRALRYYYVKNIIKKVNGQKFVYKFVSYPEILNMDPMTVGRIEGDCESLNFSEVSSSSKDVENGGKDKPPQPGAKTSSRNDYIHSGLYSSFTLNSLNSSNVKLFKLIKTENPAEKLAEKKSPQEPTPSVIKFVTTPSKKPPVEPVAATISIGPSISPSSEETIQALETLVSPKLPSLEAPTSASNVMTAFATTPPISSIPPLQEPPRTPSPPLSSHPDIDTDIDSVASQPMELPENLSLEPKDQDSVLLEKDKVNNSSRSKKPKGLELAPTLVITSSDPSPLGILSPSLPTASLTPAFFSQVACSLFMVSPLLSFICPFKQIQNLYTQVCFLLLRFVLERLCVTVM
# Procedure, shortened: as §1
# ETV2 = target: T4, ETV2 (Homo sapiens, UniProt O00321 1-342); conditions: protein: recombinant; tags: N-terminal GST; dsDNA, one strand shown
# T4 sequence: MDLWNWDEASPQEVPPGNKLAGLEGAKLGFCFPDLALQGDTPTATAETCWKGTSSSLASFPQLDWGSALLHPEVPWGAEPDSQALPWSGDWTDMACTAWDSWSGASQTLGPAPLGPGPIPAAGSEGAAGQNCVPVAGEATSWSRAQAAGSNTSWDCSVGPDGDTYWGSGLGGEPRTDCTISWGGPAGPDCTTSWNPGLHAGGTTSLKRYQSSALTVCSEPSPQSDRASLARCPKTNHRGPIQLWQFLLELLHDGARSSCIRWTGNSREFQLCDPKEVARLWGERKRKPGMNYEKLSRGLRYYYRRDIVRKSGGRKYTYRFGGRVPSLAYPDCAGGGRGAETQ
# Procedure, shortened: as §1
# ELF3 = target: T5, ELF3 (Homo sapiens, UniProt P78545 1-371); conditions: protein: recombinant; tags: N-terminal GST; dsDNA, one strand shown
# T5 sequence: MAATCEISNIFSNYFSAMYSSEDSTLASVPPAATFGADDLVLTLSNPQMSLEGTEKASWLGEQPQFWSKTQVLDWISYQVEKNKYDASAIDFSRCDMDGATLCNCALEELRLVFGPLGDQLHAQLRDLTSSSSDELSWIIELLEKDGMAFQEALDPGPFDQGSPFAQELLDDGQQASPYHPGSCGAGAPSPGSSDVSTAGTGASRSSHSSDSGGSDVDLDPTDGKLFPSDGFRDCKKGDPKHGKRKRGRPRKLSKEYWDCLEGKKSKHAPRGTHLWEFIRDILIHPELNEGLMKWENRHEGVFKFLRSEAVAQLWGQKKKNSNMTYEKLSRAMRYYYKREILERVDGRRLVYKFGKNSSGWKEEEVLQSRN
# Procedure, shortened: as §1
# CRX = CRX (Homo sapiens, UniProt O43186 1-299); conditions: protein: recombinant; tags: N-terminal GST; dsDNA, one strand shown
# Procedure, shortened: as §1
# ELF4, sequence (Q99607 whole entry): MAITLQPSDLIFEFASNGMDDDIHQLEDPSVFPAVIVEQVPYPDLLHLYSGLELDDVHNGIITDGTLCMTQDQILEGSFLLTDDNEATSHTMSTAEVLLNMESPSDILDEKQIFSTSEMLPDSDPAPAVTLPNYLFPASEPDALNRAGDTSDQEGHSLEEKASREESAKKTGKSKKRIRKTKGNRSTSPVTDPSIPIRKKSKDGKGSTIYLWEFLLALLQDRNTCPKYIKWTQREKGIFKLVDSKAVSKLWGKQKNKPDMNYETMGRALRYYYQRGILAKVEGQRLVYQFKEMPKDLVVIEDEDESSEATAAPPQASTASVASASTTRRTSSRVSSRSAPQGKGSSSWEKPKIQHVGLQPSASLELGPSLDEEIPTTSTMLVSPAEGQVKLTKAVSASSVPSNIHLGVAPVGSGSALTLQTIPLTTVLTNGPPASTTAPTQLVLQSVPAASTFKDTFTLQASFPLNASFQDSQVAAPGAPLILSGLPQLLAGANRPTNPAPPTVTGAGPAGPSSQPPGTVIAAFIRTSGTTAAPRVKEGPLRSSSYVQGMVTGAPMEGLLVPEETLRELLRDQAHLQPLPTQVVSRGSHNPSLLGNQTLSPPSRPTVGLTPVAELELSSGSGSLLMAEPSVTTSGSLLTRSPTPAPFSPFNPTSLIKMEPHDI
# CRX, sequence (O43186 whole entry): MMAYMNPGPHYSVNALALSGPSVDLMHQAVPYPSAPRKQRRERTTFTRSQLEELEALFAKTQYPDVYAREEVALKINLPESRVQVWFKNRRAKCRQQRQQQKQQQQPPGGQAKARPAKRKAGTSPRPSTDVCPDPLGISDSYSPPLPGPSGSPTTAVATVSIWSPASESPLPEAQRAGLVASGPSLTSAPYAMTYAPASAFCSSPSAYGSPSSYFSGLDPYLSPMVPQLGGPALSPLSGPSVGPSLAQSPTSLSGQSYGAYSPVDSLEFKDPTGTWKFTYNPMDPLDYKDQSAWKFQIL
# HSF1, sequence (Q00613 whole entry): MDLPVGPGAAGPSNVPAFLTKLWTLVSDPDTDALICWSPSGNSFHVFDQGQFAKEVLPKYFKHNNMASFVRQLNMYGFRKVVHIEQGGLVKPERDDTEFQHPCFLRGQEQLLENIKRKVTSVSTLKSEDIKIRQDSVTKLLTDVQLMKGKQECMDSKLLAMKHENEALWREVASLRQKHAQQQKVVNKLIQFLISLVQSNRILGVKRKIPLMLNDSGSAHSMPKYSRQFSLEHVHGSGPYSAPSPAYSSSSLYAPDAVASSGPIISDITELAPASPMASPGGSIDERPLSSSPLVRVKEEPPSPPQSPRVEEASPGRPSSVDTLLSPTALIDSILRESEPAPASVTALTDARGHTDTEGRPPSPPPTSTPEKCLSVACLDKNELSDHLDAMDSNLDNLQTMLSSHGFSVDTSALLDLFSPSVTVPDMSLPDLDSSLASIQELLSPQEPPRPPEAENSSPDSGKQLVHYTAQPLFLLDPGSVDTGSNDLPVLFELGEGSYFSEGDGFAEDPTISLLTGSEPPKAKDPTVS
# ETV5, sequence (P41161 whole entry): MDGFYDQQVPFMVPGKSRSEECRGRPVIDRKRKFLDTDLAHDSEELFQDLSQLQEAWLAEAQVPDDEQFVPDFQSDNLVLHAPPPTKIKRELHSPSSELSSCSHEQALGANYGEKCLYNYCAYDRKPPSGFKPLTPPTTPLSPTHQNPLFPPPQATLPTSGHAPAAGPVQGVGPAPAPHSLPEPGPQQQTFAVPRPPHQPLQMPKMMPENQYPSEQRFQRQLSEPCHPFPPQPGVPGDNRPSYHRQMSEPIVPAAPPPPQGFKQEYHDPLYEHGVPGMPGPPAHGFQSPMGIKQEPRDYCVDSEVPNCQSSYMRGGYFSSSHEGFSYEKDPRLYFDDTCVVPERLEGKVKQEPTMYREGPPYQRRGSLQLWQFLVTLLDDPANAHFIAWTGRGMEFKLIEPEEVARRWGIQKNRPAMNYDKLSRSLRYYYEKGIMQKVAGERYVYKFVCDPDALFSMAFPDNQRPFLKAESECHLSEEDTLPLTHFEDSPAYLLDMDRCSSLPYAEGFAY
sequence,measurement,setting,value
AACTAG,binding signal,FEV,"1.14 fold enrichment (6-mer frequency, TF over GST control)"
same,binding signal,ETV5,"1.15 fold enrichment (6-mer frequency, TF over GST control)"
same,binding signal,HSF1,"1.37 fold enrichment (6-mer frequency, TF over GST control)"
same,binding signal,SPIC,"1.2 fold enrichment (6-mer frequency, TF over GST control)"
same,binding signal,ELF4,"1.19 fold enrichment (6-mer frequency, TF over GST control)"
same,binding signal,ELK4,"1.02 fold enrichment (6-mer frequency, TF over GST control)"
same,binding signal,ETV2,"1.35 fold enrichment (6-mer frequency, TF over GST control)"
same,binding signal,ELF3,"1.1 fold enrichment (6-mer frequency, TF over GST control)"
same,binding signal,CRX,"1.11 fold enrichment (6-mer frequency, TF over GST control)"
